Assay [1] can be described thus: A CellTox Green Cytotoxicity Assay to monitor cytotoxicity in HepG2 cells - 8 hour (AID 1224890). Also: nearly all actives have a fitted effect of over 45% in size. Also: potency is read from the fitted curve at half-maximal effect. The gist of the method:
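HepG2 cells were seeded together with the CellTox Green dye at 600 cells/well, left 5 h at 37 C/5% CO2, then given compounds in DMSO. Fluorescence from dye bound to dead-cell DNA was read repeatedly over 40 h of treatment at 37 C.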

Assay [2] in a line: qHTS assay to identify small molecule antagonists of the estrogen receptor alpha (ER-alpha) signaling pathway using the BG1 cell line in the presence of 0.1 nM 17-beta-estradiol - cell viability counter screen (AID 1259241). Also: nearly all actives have a fitted effect of over 40% in size. Also: potency is read from the fitted curve at half-maximal effect. The gist of the method:
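Measures cytotoxicity alongside the ER-alpha antagonist readout: VM7Luc4E2 cells, charcoal-stripped serum, 0.1 nM 17beta-estradiol final, 22 hr compound incubation at 37C, CellTiter-Fluor fluorescence.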
In general terms: In qHTS, concentration-response curves come from the screen itself.

A short description of assay [3]: qHTS assay to identify small molecule antagonists of the androgen receptor (AR) signaling pathway using the MDA cell line in the presence of 0.5 nM R1881 - cell viability counter screen (AID 1259242). Also: nearly all actives have a fitted effect of over 45% in size. Also: potency is read from the fitted curve at half-maximal effect. In short, it runs like this:
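MDA-kb2 cells (human breast carcinoma, stably carrying MMTV-luciferase reporter) were exposed to compounds with 0.5 nM R1881 (final) for 16 hr at 37C, 0% CO2; viability then read as live-cell protease fluorescence (CellTiter-Fluor, 30 min) in the same wells.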

Assay [4] addresses Estrogen receptor (Homo sapiens) (UniProt P03372). The experiment in a line: qHTS assay to identify small molecule antagonists of the estrogen receptor alpha (ER-alpha) signaling pathway using the BG1 cell line in the presence of 0.1 nM 17-beta-estradiol (AID 1259244). Also: nearly all actives have a fitted effect of over 50% in size. Also: potency is read from the fitted curve at half-maximal effect. The gist of the method: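 VM7Luc4E2 cells (endogenous full-length ER-alpha, stable 4xERE-luciferase) were grown 5 days in phenol red-free medium with charcoal-stripped FBS, then exposed 22 h at 37C to compounds plus 0.1 nM (final) 17beta-estradiol; ONE-Glo luminescence read-out.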

A short description of assay [5]: qHTS assay to identify small molecule HDAC inhibitors (AID 1259364). Also: nearly all actives have a fitted effect of over 45% in size. Also: potency is read from the fitted curve at half-maximal effect. In short, it runs like this: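 Wild-type HCT-116 cells were plated overnight, exposed to compounds for 2 h at 37 °C, then given HDAC-Glo class I/II luminogenic reagent for 30 min at room temperature before luminescence was read.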
Assay [6] in a line: qHTS assay to identify small molecule HDAC inhibitors - cell viability counter screen (AID 1259365). Also: series mostly up to about 92 µM; nearly all actives have a fitted effect of over 50% in size. The gist of the method: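 Following a 2hr exposure of overnight-plated wild-type HCT-116 cells to DMSO-delivered compounds, CellTiter-Glo was added and luminescence recorded after 30min at room temperature.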
The nature of assay [7]: qHTS assay to identify small molecule agonists of the sonic hedgehog signaling (Shh) pathway - cell viability counter screen (AID 1259366). Also: nearly all actives have a fitted effect of over 50% in size. Also: potency is read from the fitted curve at half-maximal effect. In short, it runs like this:
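After a 4hr attachment at 37C, NIH/3T3 cells bearing an integrated Gli1-driven luciferase reporter were dosed with compounds. Treatment lasted 24hr, with the final hour including CellTiter-Fluor for a fluorescence viability measurement.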

Assay [8] is described as follows: qHTS assay to identify small molecule antagonists of the sonic hedgehog signaling (Shh) pathway - cell viability counter screen (AID 1259367). Also: nearly all actives have a fitted effect of over 55% in size. Also: potency is read from the fitted curve at half-maximal effect. The gist of the method: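 Using CellTiter-Fluor, viability of Gli1-Luc reporter 3T3 cells is read by fluorescence in the wells used for the Shh luciferase assay. Treatment lasts 23 hr with conditioned medium, then reagent 1 hr at 37C.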

The nature of assay [9]: qHTS assay to identify small molecule agonists of the sonic hedgehog signaling (Shh) pathway (AID 1259368; calls by dose curve; also: series mostly up to about 92 µM; nearly all actives have a fitted effect of over 15% in size). The gist of the method: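 NIH/3T3-derived 3T3Gli1-Luc cells carrying a stably integrated Gli1 response element–firefly luciferase reporter were plated, left 4 hr at 37 C, then given compounds in DMSO for 24 hr. Luminescence was read 30 min after adding luciferase reagent.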

Assay [10] is described as follows: qHTS assay to identify small molecule phospholipidosis (PLD) inducers (AID 1259344; active = well fitted curve in the direction sought with a large enough effect; an effect the other way counts as inactive or inconclusive). In short, it runs like this: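 Fluorescent phospholipid staining (LipidTOX Red) measured by automated microscopy in fixed HepG2 cells after 24 h treatment; nuclei counterstained with Hoechst 33342; amiodarone as reference inducer.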

Molecules are shown by their SMILES. Several values for one entry are separate records, joined by “and”; a condition that tells them apart may be missing. Identical values can stand only once. Records with an inconclusive call do not appear. Where a structure was tested more than once in an assay, its records may differ in their call. Activity calls are given as the source filed them. Unless noted, calls follow the shape of the dose curve; as a rule, active = well fitted curve in the direction sought with a large enough effect in the repeat runs; inconclusive = weak or mixed curves; inactive = no such curve, though single readings can be large; an effect the other way counts as inactive or inconclusive.

Estrogen receptor (Homo sapiens), sequence (P03372 whole entry, looked up): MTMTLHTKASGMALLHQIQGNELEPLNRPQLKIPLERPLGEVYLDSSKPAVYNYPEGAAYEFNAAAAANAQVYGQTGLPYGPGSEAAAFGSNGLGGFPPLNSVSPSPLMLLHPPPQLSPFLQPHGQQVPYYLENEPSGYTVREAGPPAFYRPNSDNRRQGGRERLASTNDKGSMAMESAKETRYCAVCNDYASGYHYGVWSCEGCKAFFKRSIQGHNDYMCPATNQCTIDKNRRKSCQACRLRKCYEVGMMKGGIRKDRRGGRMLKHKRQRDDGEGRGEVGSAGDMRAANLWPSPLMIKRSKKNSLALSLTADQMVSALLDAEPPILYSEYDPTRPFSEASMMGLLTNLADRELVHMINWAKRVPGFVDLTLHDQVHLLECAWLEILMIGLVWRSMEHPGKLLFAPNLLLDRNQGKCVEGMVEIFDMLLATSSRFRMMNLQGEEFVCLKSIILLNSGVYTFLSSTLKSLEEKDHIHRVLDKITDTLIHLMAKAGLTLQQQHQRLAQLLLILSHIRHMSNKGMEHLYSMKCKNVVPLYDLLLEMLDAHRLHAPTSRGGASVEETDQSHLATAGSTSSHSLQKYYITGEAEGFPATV

Turning to `C=C(C)C(=O)OCCCCCC`, the Potency entry in assay [1], in [2], in assay [3], in assay [4], in assay [5] and in [7] was “inactive” in each case. In addition, in assay [8], the Potency entry was “inactive”. For the same compound, the call in assay [6] and in assay [9] was inactive.

For the compound `CCCCC(CC)C(=O)OCCOCCOCCOC(=O)C(CC)CCCC` (centres undefined), the Potency entry in assay [1], in assay [2], in assay [3], in [4], in [5] and in assay [7] was “inactive” throughout. For the same compound, the Potency entry in assay [8] was “inactive”. The result in [6] and in [9] was inactive.

With `CCC(C)C=O` (centres undefined), the Potency entry in assay [1], in assay [2], in [3], in [4], in [5] and in assay [7] was “inactive” each time. Also, the Potency result in assay [8] is “inactive”. Besides, the compound was classed as inactive in assay [6] and in assay [9].

In the case of `OC[C@@H](O)[C@H](O)[C@H](O)[C@@H](O)CO`, the Potency entry in assay [1], in [2], in assay [3], in [4], in [5] and in [7] was “inactive” throughout. Moreover, in [8], the Potency entry was “inactive”. Moreover, the outcome in assay [10], in assay [6] and in assay [9] was inactive.

As to `CS(=O)(=O)c1ccc([C@@H](O)[C@@H](CO)NC(=O)C(Cl)Cl)cc1`, the Potency entry in assay [1], in [2], in assay [3], in assay [4], in assay [5] and in [7] was “inactive” each time. In addition, the Potency result in assay [8] was “inactive”. Further, the outcome in assay [10], in assay [6] and in assay [9] was inactive.

As to `CCCCC/C=C\C/C=C\CCCCCCCC(=O)OC`, the Potency entry in assay [1], in assay [2], in assay [3], in assay [4], in assay [5] and in [7] was “inactive” each time. Moreover, in assay [8], the Potency entry was “inactive”. In addition, the result in assay [6] and in [9] was inactive.

On to `O=c1c(-c2ccc(O)cc2)coc2cc(O)ccc12`, for which the Potency result in assay [1], in assay [2], in assay [3], in [4], in [7] and in assay [8] was “inactive” throughout. The Potency in [5] was 5.39 µM (active) and 6.11 µM (active). The call in [6] and in assay [9] was inactive.

For the compound `O=S(=O)(O)CCS`, the Potency result in assay [1], in assay [2], in assay [3], in assay [4], in [5] and in [7] was “inactive” each time. In assay [8], the Potency entry is “inactive”. Moreover, the outcome in [10], in assay [6] and in assay [9] was inactive.

As to `CC(C)Cc1ccccc1`, the Potency result in assay [1], in [2], in assay [3], in [4], in assay [5] and in [7] was “inactive” each time. The Potency result in assay [8] was “inactive”. Besides, the compound was classed as inactive in assay [6] and in assay [9].

In the case of `CC[Si](OC(C)=O)(OC(C)=O)OC(C)=O`, the Potency result in [1], in assay [2], in [3], in assay [4], in assay [5] and in [7] was “inactive” each time. In addition, the Potency entry in assay [8] was “inactive”. Besides, the result in [9] was inactive.

Regarding `CC1(C)O[C@@H]2C[C@H]3[C@@H]4C[C@H](F)C5=CC(=O)CC[C@]5(C)[C@H]4[C@@H](O)C[C@]3(C)[C@]2(C(=O)CO)O1`, in assay [1], the Potency was 49 µM (active) and inactive. Further, the Potency result in assay [2], in assay [3], in [4], in assay [5], in assay [7] and in [8] was “inactive” each time. In addition, the call in [10], in assay [6] and in assay [9] was inactive.

For the compound `CN(C)c1ccc(C(=N)c2ccc(N(C)C)cc2)cc1`, the Potency entry in assay [1] and in assay [5] was “inactive” throughout. Also, the Potency in [2] is 18.6 µM (active); in [3], 48 µM (active) and 46.7 µM (active); in [4] it was 17 µM (active) and 23.4 µM (active); in assay [7], 48 µM (active); in assay [8], 48 µM (active) and 23.4 µM (active). The call in assay [6] and in assay [9] was inactive.

With `CCC(=O)O`, the Potency result in [1], in [2], in assay [3], in [4], in assay [5] and in assay [7] was “inactive” throughout. In addition, the Potency entry in [8] is “inactive”. For the same compound, the result in assay [10] and in assay [9] was inactive.

Turning to `C=CC(=O)OCCCCCCCC(C)C`, the Potency entry in assay [1], in [2], in assay [3], in assay [4], in assay [5] and in [7] was “inactive” throughout. The Potency entry in assay [8] is “inactive”. Further, the result in assay [6] and in [9] was inactive.

As to `C=C(C)C(=O)OCCC[Si](OC)(OC)OC`, the Potency entry in [1], in assay [2], in assay [3], in assay [4], in [5] and in [7] was “inactive” throughout. The Potency result in assay [8] was “inactive”. Further, the outcome in assay [6] and in [9] was inactive.

With `Cc1ccc(C)c(C)c1`, the Potency entry in [1], in assay [2], in assay [3], in assay [4], in assay [5] and in [7] was “inactive” each time. Besides, in assay [8], the Potency entry was “inactive”. The result in assay [6] and in assay [9] was inactive.

For `O=S(=O)(Oc1ccc(Cl)cc1Cl)c1ccccc1`, the Potency entry in assay [1], in assay [2], in [3], in [4], in assay [5] and in assay [7] was “inactive” each time. Besides, the Potency result in assay [8] is “inactive”. In addition, the compound was classed as inactive in [6] and in assay [9].

Consider `Oc1c(Cl)cc(Cl)c(Cl)c1Cl`, for which the Potency result in [1], in assay [2], in [3], in assay [5], in assay [7] and in assay [8] was “inactive” in each case. Moreover, the Potency in [4] is 47.5 µM (active) and 61.1 µM (active). Moreover, the result in [6] and in assay [9] was inactive.

Regarding `CCCCCC/C=C/CCCCCCCC(=O)O`, the Potency result in assay [1], in [2], in [3], in [4], in [5] and in [7] was “inactive” in each case. The Potency result in assay [8] was “inactive”. In addition, the compound was classed as inactive in assay [9].

As for `CCOC(=O)[C@H](CCc1ccccc1)N[C@@H](C)C(=O)N1Cc2ccccc2C[C@H]1C(=O)O`, the Potency entry in assay [1], in [2], in assay [3], in [4], in assay [5] and in assay [7] was “inactive” throughout. Further, the compound was classed as inactive in assay [10], in [6] and in assay [9].

In the case of `CCc1ccccc1O`, the Potency entry in assay [1], in assay [2], in assay [3], in assay [5], in assay [7] and in assay [8] was “inactive” throughout. In [4], the Potency was 19.2 µM (active) and inactive. Further, the call in assay [6] and in assay [9] was inactive.

Regarding `O=[N+]([O-])C(CO)(CO)CO`, the Potency entry in assay [1], in [2], in assay [3], in [4] and in [5] was “inactive” in each case. Also, the outcome in [6] and in [9] was inactive. Besides, the Potency in [7] was 30.2 µM (active) and 48.6 µM (active); in assay [8], 214 nM (active) and inactive.

Regarding `NCc1cccc(CN)c1`, the Potency entry in assay [1], in assay [2], in assay [3], in assay [4], in assay [5] and in [7] was “inactive” each time. Also, the Potency entry in [8] is “inactive”. Also, the outcome in assay [6] and in assay [9] was inactive.

The values are drawn from PubChem BioAssay (Tox21).
